# Screens deposited in PubChem BioAssay by several laboratories.
# Arbovirus inh: antivirals against arbovirus infection. arbovirus infection cell-based antiviral screen. inhibition, % at 10 µM. AID 1251. hit rate 0.37% among 200,000; in the data active = inhibition above about 30%
# ROMK mod: modulates human ROMK potassium channel activity | P48048 | Tet-inducible ROMK, thallium flux fluorescence; actives lie on both sides | B-score at 10 µM | hit rate 2% among 130,000 | AID 1918;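 active = signal ratio slope over the read window, or its plate-corrected B-score, at least 3 SD from the plate mean, either direction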;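 note: B-score of the F/F0 ratio slope over 7 to 12 s after thallium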
# Target sequence (P48048 whole entry, looked up): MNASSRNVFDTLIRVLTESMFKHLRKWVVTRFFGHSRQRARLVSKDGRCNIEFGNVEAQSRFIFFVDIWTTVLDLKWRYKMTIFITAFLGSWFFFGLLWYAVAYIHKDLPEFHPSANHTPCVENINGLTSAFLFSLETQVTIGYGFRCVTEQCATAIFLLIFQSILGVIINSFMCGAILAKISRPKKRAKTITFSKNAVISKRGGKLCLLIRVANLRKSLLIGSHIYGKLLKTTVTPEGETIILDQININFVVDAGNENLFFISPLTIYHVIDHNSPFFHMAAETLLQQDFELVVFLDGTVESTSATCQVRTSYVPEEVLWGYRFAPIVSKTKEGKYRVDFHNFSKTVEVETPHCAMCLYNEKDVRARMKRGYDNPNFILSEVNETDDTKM
# m-calpain inh: inhibitors of pig calpain II. hit rate 0.37% among 220,000. purified calpain II, fluorogenic peptide substrate, 30 min. inhibition, % at 16 µM. AID 1236;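 active = inhibition above about 50%, limit read from the data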
# HMGR II inh: E. faecalis class II HMG-CoA reductase inhibition; purified E. faecalis HMGR, NADPH absorbance 340 nm kinetic; inhibition, % at 10 µM; hit rate 0.41% among 190,000; AID 1066;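 active = inhibition above a set limit, the median over all tested compounds plus 3 SD, cut at about 9.5% in these data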;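 note: enzyme runs in reverse so mevalonate oxidation gives rising NADPH absorbance; 0% = complete reaction with DMSO and 100% = background rate lacking mevalonate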
# HSV replic up: increases HSV replication in cells. HSV replication augmentation in cells, fold increase. maximum fold increase. hit rate 0.005% among 220,000. AID 1956; in the data active = maximum fold increase above about 1.5; tested in PC3 cells
# * marks the source's active call; other numbers are inactive results; i = inactive; · = not tested or not shown. Shown are actives, neighbours in structure and some others; about 2.1% of the full set was active somewhere.
SMILES,Arbovirus inh,ROMK mod,m-calpain inh,HMGR II inh,HSV replic up
CCc1cc2c(=O)c(-c3nc(C)cs3)coc2cc1OC(C)C(=O)NCCO (configuration not stated),5,-0.64,55*,1,i
Cc1ccc(CSc2nnc(CNc3ccc(F)cc3)o2)cc1,-18,·,4,-4,i
O=C(NCC1CCCN(C(=O)c2cscn2)C1)c1ccc(-c2ccccc2)cc1 (configuration not stated),9,1.2,5,1,i
COC(=O)c1cccc(NC(=S)N2CCN(c3ccccc3F)CC2)c1,10,0.27,27,1,i
COc1cc(N2C(=O)C=CC2=O)c(OC)cc1Cl,·,·,-24,·,i
O=C(N/N=C1\CCCc2ccccc21)c1cccc([N+](=O)[O-])c1,-11,-0.72,1,-5,i
Cc1cccc(NC(=O)CN2C(=O)N/C(=C/c3cc(C)n(-c4ccncc4)c3C)C2=O)c1,-8,0.3,-13,-5,i
O=C(c1ccc(NC(=S)NCc2ccco2)cc1)N1CCCCC1,2,0.8,-17,3,i
On1onc2c3cc(-c4ccccc4)nc3ccc21,-24,·,82*,0,·
CCOC(=O)C(NC(=O)Cc1ccccc1)(Nc1cc(C)on1)C(F)(F)F (configuration not stated),-1,0.16,-14,12*,i
Nc1[nH]nc2nc(NCc3ccccc3)c3c(c12)CCN(Cc1ccccc1)C3,49*,-1.1,0,-5,·
CCN(Cc1ccccc1)S(=O)(=O)c1cc(C(=O)NCCCN(C)C)ccc1OC,16,-0.55,-8,12*,i
O=c1cnn([C@@H]2O[C@H](CO)[C@@H](O)[C@H]2O)c(=O)[nH]1,78*,·,10,-7,i
Cc1cc(NC(=O)CCC(=O)N(CC(=O)NC2CCCC2)c2ccccc2)no1,3,0.9,2,10*,i
Cc1ccc(C(c2nnnn2Cc2cccs2)N2CCN(Cc3ccc4c(c3)OCO4)CC2)cc1 (configuration not stated),0,-2.1*,5,2,i
COC(=O)C1=C(C)N(C)C(=O)/C1=C\c1ccco1,4,-0.62,12,-4,i
Cc1ccc(N=c2c([N+](=O)[O-])nn(-c3ccc4c(c3)OCCO4)n2O)c(Cl)c1,-15,-0.0034,53*,-4,i
C=CCN(CC=C)C(=O)c1cc2ccccc2c(=O)o1,-2,0.51,18,-2,i
Cc1cccc(S(=O)(=O)NCCC(=O)OCC(=O)Nc2ccc(C#N)cc2)c1,2,-0.49,-9,5,i
COCCN=c1scc(-c2cccs2)n1/N=C/c1ccc(O)c(O)c1O,-14,·,65*,-8,i
O/N=C\c1ccccc1Oc1ccc(F)cc1,18,1,-5,5,i
O=C(CCCN1C(=O)/C(=C/c2ccccc2)SC1=S)Nc1cccc(O)c1,-29,-0.91,14,-7,i
CCc1[nH]nc2c1C(c1ccc(Br)s1)C(C#N)=C(N)O2 (configuration not stated),-17,-4.2*,-27,-4,i
O=C1NC(=Nc2ccccc2)S/C1=C/c1cccs1,-2,-0.064,106*,-6,i
O=C(NN=C1CCCCCC1)c1ccc(Br)o1,8,0.45,20,1,i
SMILES,Arbovirus inh,ROMK mod,m-calpain inh,HMGR II inh,HSV replic up
CCN=c1scc(C)n1/N=C/c1cc(Br)c(O)c(Br)c1,31*,2.5,-115,3,i
O=C(NCCCO)c1ccc(CSc2nc3ccccc3[nH]2)cc1,-1,0.87,9,13*,i
Cn1c(SCc2ccc(Cl)cc2)nnc1-c1ccc2nonc2c1,·,·,-7,·,i
Cc1ccccc1CN1C(=O)[C@H]2Cc3c([nH]c4ccccc34)C(C)(C)N2C1=O,·,·,·,·,i
Cc1c(NC2(c3nnnn3-c3ccc(Br)cc3)CCCCC2)c(=O)n(-c2ccccc2)n1C,-3,1.1,-3,23*,i
C/C(CCN1CCc2nc(-c3ccccc3)c(-c3ccccc3)cc2C1)=N\O[C@@H](C)c1cn([C@H](CO)Cc2ccccc2)nn1,-40,-3.5,-65,10.0*,·
CCOC(=O)c1cc(COc2cc(Cl)cc(Cl)c2)on1,·,0.48,28,·,i
CC(C)N(Cc1ccccc1)C(=S)NC(=O)C1(C)CC1(Cl)Cl (configuration not stated),2,5.1*,15,0,i
Cc1ccc(NC(=O)COc2cccc(/C=C3\SC(=S)N(CCC(=O)O)C3=O)c2)cc1Cl,·,·,76*,·,i
O=C(NCC1CCCN(C(=O)c2cscn2)C1)c1ccccc1Cl (configuration not stated),6,0.91,-32,10*,i
Cc1ccc(S(=O)(=O)NN2C(=O)c3ccccc3NC2c2ccccc2)cc1 (configuration not stated),2,-0.16,-487,-10,i
NC(=S)N/N=C/c1coc2cc(Br)ccc2c1=O,·,·,10,·,i
COc1ccc(NC(=O)c2ccccc2NS(C)(=O)=O)cc1OC,9,-0.14,34,-3,i
CC(=O)c1cc2c(cc1N/C(=N/S(=O)(=O)c1ccccc1)c1ccc(Cl)cc1)OCO2,-5,·,-48,13*,i
COc1ccc(CCNC(=O)c2ccccc2Cl)cc1OC,-2,-0.5,-23,18*,i
O=C(NCC1CCCO1)c1ccc(COc2ccccc2Br)cc1 (configuration not stated),-12,-1.8,28,-1,·
CC(=O)C(Cc1ccc(Cl)nc1)(Cc1ccc(Cl)nc1)C(C)=O,2,-0.63,-3,10.0*,i
O=C(N/N=C1\CCc2ccccc21)c1ccc(O)cc1,-7,0.66,13,12*,i
O=C(Nc1ccc(OC(F)(F)F)cc1)c1[nH]ncc1[N+](=O)[O-],30*,-0.95,8,-2,i
COC(=O)c1ccc(NC(=O)c2ccccc2NS(C)(=O)=O)cc1,52*,-0.27,4,-4,i
N#Cc1c(-c2ccco2)nc(SCC(=O)Nc2ccc(S(N)(=O)=O)cc2)[nH]c1=O,32*,0.48,-41,1,·
CCNC(=O)NC(=O)C(C)Sc1nc2cc(C(=O)OC)ccc2c(=O)n1-c1ccccc1 (configuration not stated),43*,·,-40,-1,i
COCCN=c1scc(-c2ccccc2)n1/N=C/c1c[nH]c2ccccc12,-30,·,-8,6,i
COc1cccc(NC(=S)NCCC(c2ccccc2)c2ccccc2)c1,-44,·,56*,0,i
CC(C)N1CCC(=NNC(=O)c2ccc(Br)o2)CC1,3,2.7*,2,-2,i
Cc1cc(C)nc(NS(=O)(=O)c2ccc(NC(=O)CSc3nc(-c4ccccc4)c(C#N)c(=O)[nH]3)cc2)n1,7,-0.82,-2,3,i
O=S(=O)(c1ccc(F)c(F)c1F)N1CCN(C(=S)Nc2ccccc2)CC1,11,0.23,-95,-3,i
CCOC(=O)C(NC(=O)CC)(Nc1cc(C)on1)C(F)(F)F (configuration not stated),2,1.2,12,0,i
O=C(Nc1nc(-c2cccs2)cs1)c1cc2ccccc2oc1=O,-6,1.6*,-17,1,·
